Potency and affinity values are given separately. Calls of active or inactive are those of the source. No rule for the calls is given here.
What follows are compounds tested against Paired box protein Pax-2 (Homo sapiens) (UniProt Q02962) (assay: inhibitors acting on PAX2 in cells – cell-based, plate reader, dry powder samples, selectivity assay for PAX8 inhibitor project, dose response (AID 743048)). Conditions: Pax2 cell-based reporter; series mostly up to 50 µM.
Sequence of Paired box protein Pax-2 (Homo sapiens) (Q02962 whole entry, looked up): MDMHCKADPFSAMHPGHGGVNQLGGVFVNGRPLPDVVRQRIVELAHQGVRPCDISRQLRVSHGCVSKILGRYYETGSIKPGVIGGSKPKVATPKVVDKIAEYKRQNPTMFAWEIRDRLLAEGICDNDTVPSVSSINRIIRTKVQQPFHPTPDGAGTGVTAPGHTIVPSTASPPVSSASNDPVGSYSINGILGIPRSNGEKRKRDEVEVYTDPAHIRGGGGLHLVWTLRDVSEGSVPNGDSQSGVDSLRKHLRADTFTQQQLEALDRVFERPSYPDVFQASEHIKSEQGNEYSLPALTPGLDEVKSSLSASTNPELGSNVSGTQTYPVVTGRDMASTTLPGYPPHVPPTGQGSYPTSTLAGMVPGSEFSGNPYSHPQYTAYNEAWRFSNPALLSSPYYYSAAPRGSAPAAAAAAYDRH

outcome, inactive:
O=C(CCCN1C(=O)/C(=C\c2cccc(Br)c2)SC1=S)Nc1cccnc1
C[C@H]1CN([C@@H](C)CO)C(=O)CCCn2nncc2CO[C@@H]1CN(C)C(=O)Nc1ccc(-c2cccs2)cc1
O=C(CCS(=O)(=O)c1ccccc1)Nc1nc2ccc(F)cc2s1
COc1cccc2sc(N(CCCN(C)C)C(=O)CCS(=O)(=O)c3ccccc3)nc12
NS(=O)(=O)c1ccc(CCN2C(=O)/C(=C\c3ccc(Cl)cc3)SC2=S)cc1
CC(=O)Nc1ccc(NC(=O)c2nc(S(=O)(=O)Cc3ccccc3)ncc2Cl)cc1
C[C@@H]1CN([C@H](C)CO)C(=O)CCCn2cc(nn2)CO[C@H]1CN(C)C(=O)Nc1ccc(-c2cccs2)cc1
Cc1ccc(-c2csc(NC3OC(=O)c4ccccc43)n2)cc1 (stereo not drawn)
N#C[C@H]1N[C@H](CO)[C@@H]1c1ccc(C#Cc2ccccc2F)cc1
CN(C[C@H]1N[C@@H](CO)[C@@H]1c1ccc(C2=CCCC2)cc1)C(=O)c1ccncc1
CN(C[C@H]1N[C@@H](CO)[C@@H]1c1ccc(C2=CCCC2)cc1)C(=O)c1ccc(F)cc1
CC1(C)CC(=O)c2sc(NC(=O)CCS(=O)(=O)c3ccccc3)nc2C1
O=C1/C(=C/c2cccc(Br)c2)SC(=S)N1CCC(=O)N(CCO)c1ccccc1
CC(C)c1cc(C(=O)OCC(=O)N2CCN(C(=O)c3ccco3)CC2)c(O)c(C(C)C)c1
CN(C[C@H]1N[C@@H](CO)[C@@H]1c1ccc(C2=CCCC2)cc1)C(=O)c1cccc(F)c1
O=C(CCCN1C(=O)/C(=C\c2cccc(Br)c2)SC1=S)Nc1ccccn1
N#C[C@@H]1[C@@H](c2ccc(-c3cccc(F)c3)cc2)[C@H](CO)N1C(=O)NC1CCCC1
COc1ccc(-c2cc(C(F)(F)F)nc(S(=O)(=O)CCCC(=O)Nc3cc(C)on3)n2)cc1OC

From PubChem BioAssay AID743048 (Broad Institute, 2013)
